High-throughput results as filed in PubChem.
IL-1B inflam inh – blocks inflammasome-driven IL-1 beta release | activity change, % at 57.5 µM | 360,000 tested, 4.7% active | THP-1 LPS/ATP IL-1B secretion, AlphaLISA, 16 h; stronger effect = lower value | AID 743279; in the data active means activity change below about -50%; inconclusive means mostly about -30% to -49%; further: on the % scale 0 is the no-effect control and ±100 the full control effect
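THP-1 cells pretreated 1 hr with compounds (up to 57.5 uM final), then stimulated with LPS (250 ng/mL final) plus ATP (1.25 mM final); secreted IL-1B measured by AlphaLISA after 16 hr, decreased signal indicating inhibition.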
HepG2 tox – kills HepG2 cells in TGF-b inhibitor counter-screen | HepG2 CAGA-GFP viability, ATP luminescence, 18 h | Potency, µM (series often up to 46.1 µM), for inactives: at the top dose activity change, negative = cytotoxicity, usual class: cytotoxic | 410,000 tested, 0.76% active | AID 588856; further: potency means the concentration at half of the fitted maximal effect
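CellTiter-Glo luminescence gave cytotoxicity after 18 hours at 37 degrees C. The cells were HepG2 CAGA-GFP in 1% FBS DMEM, stimulated with 500 pg/mL TGF-beta after compound addition. %Activity was normalised to no-cell wells (complete cell-killing) and DMSO (no toxicity), and curves were fitted and classified.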
TDP1 inh – TDP1 (human) enzyme inhibition | AID 485290 | 350,000 tested, 0.28% active | Q9NUW8 | Potency, µM (top dose mostly 130 µM), for the others: top-dose activity change, negative = inhibition, most hits filed as inhibitors | recombinant TDP1, AlphaScreen DNA substrate cleavage; further: potency means the concentration at half of the fitted maximal effect; on the % scale 0 is the no-effect control and ±100 the full control effect; nearly all actives have a fitted effect of over 40% in size
Target sequence (Q9NUW8 whole entry, looked up): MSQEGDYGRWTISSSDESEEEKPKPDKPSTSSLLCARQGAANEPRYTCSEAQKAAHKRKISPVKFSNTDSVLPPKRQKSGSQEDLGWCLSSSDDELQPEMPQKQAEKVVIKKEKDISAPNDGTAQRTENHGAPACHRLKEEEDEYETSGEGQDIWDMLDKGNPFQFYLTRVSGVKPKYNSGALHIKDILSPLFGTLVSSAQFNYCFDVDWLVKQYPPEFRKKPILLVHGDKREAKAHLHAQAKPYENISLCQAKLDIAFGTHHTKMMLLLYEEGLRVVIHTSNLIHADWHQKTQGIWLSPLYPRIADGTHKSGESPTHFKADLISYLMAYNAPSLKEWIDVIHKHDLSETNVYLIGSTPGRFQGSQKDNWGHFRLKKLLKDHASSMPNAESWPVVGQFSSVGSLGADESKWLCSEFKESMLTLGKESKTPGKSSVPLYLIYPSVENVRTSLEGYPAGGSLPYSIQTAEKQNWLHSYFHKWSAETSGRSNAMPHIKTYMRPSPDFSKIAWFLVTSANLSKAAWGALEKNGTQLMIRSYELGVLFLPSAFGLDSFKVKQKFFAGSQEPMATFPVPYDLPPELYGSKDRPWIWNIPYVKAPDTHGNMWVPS
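Compounds were preincubated with Tdp1 (1 nM final) for 15 min at room temperature before substrate (15 nM final) started a 5 min reaction; beads (10 ug/ml final) were then added for 10 min before AlphaScreen detection.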
TDP1 cell CPT – growth inhibition of DT40 Tdp1-/-;hTDP1 cells with camptothecin (screen for TDP1 inhibitors) | Potency, µM (doses to about 46.2 µM), without a hit: at the highest dose activity change, negative = growth inhibition, actives largely listed as inhibitors | chicken DT40 Tdp1-/-;hTDP1 cells + 20 nM CPT, ATP luminescence, 48 h | 420,000 tested, 12% active | AID 686979; further: potency means the concentration at half of the fitted maximal effect; on the % scale 0 is the no-effect control and ±100 the full control effect; nearly all actives have a fitted effect of over 55% in size
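Chicken DT40 Tdp1-/- cells stably complemented with human TDP1 were seeded at 400 cells/well in medium containing 20 nM camptothecin, exposed to pin-transferred compounds, and grown at 37 °C for at least 48 hr. Viability was read as ATP luminescence.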
TGFb inhibitor – inhibitors of TGF-b signaling; HepG2 CAGA-GFP TGF-b/SMAD3 reporter, GFP fluorescence, 18 h; TGF-beta stimulated, 500 pg/mL final; Potency, µM (highest dose often 46.1 µM), for the others: at the top dose activity, negative = inhibition, actives largely listed as inhibitors; 410,000 tested, 1.2% active; further: potency means the concentration at half of the fitted maximal effect; on the % scale 0 is the no-effect control and ±100 the full control effect; nearly all actives have a fitted effect of over 65% in size
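Using HEPG2 CAGA-GFP reporter cells at 1000 cells/well, we pinned test compounds, stimulated with recombinant TGF-beta (500 pg/mL final) and measured total well GFP after 18 h.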
TDP1 cell noCPT – qHTS for Inhibitors of human tyrosyl-DNA phosphodiesterase 1 (TDP1): qHTS in cells in absence of CPT. 420,000 tested, 15% active. Potency, µM (doses to about 46.2 µM), inactives show at the highest dose activity change, negative = growth inhibition, most hits filed as inhibitors. AID 686978, 2013. DT40 Tdp1-/- hTDP1 cells, no CPT, ATP luminescence, 48 h; further: potency means the concentration at half of the fitted maximal effect; on the % scale 0 is the no-effect control and ±100 the full control effect; nearly all actives have a fitted effect of over 55% in size
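No-CPT arm: Tdp1-/-;hTDP1 DT40 cells (400/well) plus compounds, incubated ≥48 hr at 37 °C. Readout CellTiter-Glo luminescence.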
* marks the source's active call; other numbers are inactive results. Only some compounds are listed: those with a hit (about 19% of all), similar ones and a draw of the others. Unless noted, the call rests on the fitted dose curve; in most records, active means well fitted curve in the direction sought with a large enough effect; inconclusive means small, poorly fitted or top-dose-only effect, or another doubt; inactive means no such curve, though single readings can be large; an effect the other way counts as inactive or inconclusive.

`COc1ccccc1CC(=O)Nc1cc2oc3ccccc3c2cc1OC` gave IL-1B inflam inh -22.2, HepG2 tox -50.6%, TDP1 inh 2.0%, TDP1 cell CPT 25.9µM*, TGFb inhibitor 9.0% and TDP1 cell noCPT 16.4µM*.
Screening CCOc1ccc(N(CC(=O)NCc2ccco2)C(=O)CCC(=O)Nc2nccs2)cc1 returned IL-1B inflam inh -12.4, HepG2 tox 7.8%, TDP1 inh 5.7%, TDP1 cell CPT -13.4%, TGFb inhibitor -3.8% and TDP1 cell noCPT -12.2%.
For Cc1ccc(S(=O)(=O)N2CCOCC2)cc1C(=O)NC1CCCC1 the results were IL-1B inflam inh -3.4, HepG2 tox 2.8%, TDP1 inh -5.0%, TDP1 cell CPT -0.3%, TGFb inhibitor -1.5% and TDP1 cell noCPT 14.3%.
`N#Cc1ccccc1S(=O)(=O)N1CCN(C(=O)c2cc3c(s2)CCC3)CC1` gave IL-1B inflam inh 0.0, HepG2 tox -41.7%, TDP1 inh 5.01µM*, TDP1 cell CPT -15.6%, TGFb inhibitor -11.6% and TDP1 cell noCPT -19.8%.
`C[C@@H]1CN([C@@H](C)CO)C(=O)c2cccc(NS(C)(=O)=O)c2O[C@H]1CN(C)C(=O)Nc1ccc(F)cc1` gave IL-1B inflam inh -8.7, HepG2 tox -2.0%, TDP1 inh 1.5%, TDP1 cell CPT -21.7%, TGFb inhibitor -12.7% and TDP1 cell noCPT -15.1%.
`Cc1ccc(N2CC(NC(=O)Cc3ccc(F)cc3)CC2=O)cc1C` (stereo not drawn) gave HepG2 tox -0.1%, TDP1 inh 2.6%, TDP1 cell CPT inconclusive, TGFb inhibitor -1.0% and TDP1 cell noCPT inconclusive.
`COc1ccc(-c2noc(N3CCC(C(=O)Nc4cccc(OC)c4)CC3)n2)cc1` gave IL-1B inflam inh 1.2, HepG2 tox -14.6%, TDP1 cell CPT 18.4µM*, TGFb inhibitor inconclusive and TDP1 cell noCPT inconclusive.
O=C(CC(c1ccccc1)c1ccccc1)N1CCN(c2ccccn2)CC1 was read as IL-1B inflam inh -24.6, HepG2 tox -2.4%, TDP1 inh 5.6%, TDP1 cell CPT inconclusive, TGFb inhibitor 24.8% and TDP1 cell noCPT 18.4µM*.
Screening Cc1cccc2c(C(=O)N3CCN(C(=O)c4ccco4)CC3)cc(-c3cccc(Br)c3)nc12 returned IL-1B inflam inh -71.2*, HepG2 tox 16.4%, TDP1 inh 5.5%, TDP1 cell CPT inconclusive, TGFb inhibitor inconclusive and TDP1 cell noCPT inconclusive.
`CCOc1ccc(S(=O)(=O)Nc2cccc(-c3ccc(OCC)nn3)c2)cc1` gave HepG2 tox -25.3%, TDP1 inh 5.3%, TDP1 cell CPT 11.6µM*, TGFb inhibitor 0.0% and TDP1 cell noCPT 16.4µM*.
ClC1(Cl)CC1CSc1nnc(-c2ccncc2)o1 (stereo not drawn) was read as IL-1B inflam inh -13.5, HepG2 tox 10.3%, TDP1 cell CPT -24.9%, TGFb inhibitor 3.5% and TDP1 cell noCPT inconclusive.
`CCC1CN(C(=O)N2CCC(C(=O)NCCc3ccc(OC)cc3OC)CC2)c2cc(C)ccc2O1` (stereo not drawn) gave HepG2 tox -22.1%, TDP1 inh 1.3%, TDP1 cell CPT 20.6µM*, TGFb inhibitor inconclusive and TDP1 cell noCPT 16.4µM*.
CC(C)Nc1cc(C(F)(F)F)nc(-c2ccccn2)n1 was read as IL-1B inflam inh -15.6, HepG2 tox -8.1%, TDP1 inh 2.0%, TDP1 cell CPT 18.4µM*, TGFb inhibitor -21.2% and TDP1 cell noCPT 18.4µM*.
`Cc1cc(C(=O)COc2cccnc2[N+](=O)[O-])c(C)n1-c1ccccc1F` gave IL-1B inflam inh -5.4, HepG2 tox -3.3%, TDP1 cell CPT 18.4µM*, TGFb inhibitor -28.2% and TDP1 cell noCPT 9.2µM*.
`CC(=O)Nc1ccn(C2OC(C(COC(C)=O)NC(=O)C3CCCN3C(=O)OC(C)(C)C)C(OC(C)=O)C2OC(C)=O)c(=O)n1` (stereo not drawn) gave HepG2 tox 0.5%, TDP1 inh 7.4% and TGFb inhibitor -5.1%.
